# About 79,000 compounds went through this panel and 15% of them were active in at least one assay; those are over-represented in the sample as a whole. Unmarked numbers belong to inactive results. Active and inactive are the calls of the source. Rule as the data show it: active = growth inhibition above about 70%; inactive = the rest.
# What was measured:
# [1] = NCI Yeast Anticancer Drug Screen. Data for the rad50 strain (AID 155);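 also: 0% = growth of vehicle-only cultures of the same strain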; settings: S. cerevisiae rad50 strain growth inhibition; at 50.0 µM; active compounds read high
# Procedure, shortened: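 Compounds were tested on a yeast strain with an engineered DNA damage repair alteration; the reported value is growth inhibition normalised to vehicle treatment.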
# [2] = NCI Yeast Anticancer Drug Screen. Data for the mec2-1 strain (AID 157); settings: S. cerevisiae mec2-1 strain, at 50.0 µM, active compounds read high
# Procedure, shortened: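 Readout is yeast growth inhibition, normalised to vehicle-treated controls, in the mec2-1 strain exposed to compound.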
# [3] = NCI Yeast Anticancer Drug Screen. Data for the sgs1 mgt1 strain (AID 161);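 also: 0% = growth of cultures given vehicle only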; settings: S. cerevisiae sgs1 mgt1 strain, at 50.0 µM, active compounds read high
# Procedure, shortened: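 Percent growth inhibition was derived by comparing compound-exposed mutant yeast with vehicle-exposed cultures. The strain carries alterations in DNA damage repair.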
# [4] = NCI Yeast Anticancer Drug Screen. Data for the cln2 rad14 strain (AID 165);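 also: 0% = growth equal to vehicle treated cultures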; settings: S. cerevisiae cln2 rad14 strain, at 50.0 µM, active compounds read high
# Procedure, shortened: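 Relative to vehicle controls, growth inhibition of compound-treated cln2 rad14 yeast was recorded.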
# [5] = NCI Yeast Anticancer Drug Screen. Data for the bub3 strain (AID 167); settings: S. cerevisiae bub3 mutant strain, at 50.0 µM, active compounds read high
# Procedure, shortened: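 Growth of a checkpoint-deficient yeast mutant is measured after compound exposure. Values represent inhibition relative to vehicle.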
# [6] = NCI Yeast Anticancer Drug Screen. Data for the mlh1 rad18 strain (AID 175); settings: S. cerevisiae mlh1 rad18 strain growth inhibition; at 50.0 µM; active compounds read high
# Procedure, shortened: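 Test agents were incubated with a yeast strain of defined genotype (DNA damage repair defect). Inhibition of growth was derived by comparison with vehicle-exposed cultures.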
Structure (SMILES),growth inhibition [1] [%],growth inhibition [2] [%],growth inhibition [3],growth inhibition [4] [%],growth inhibition [5] [%],growth inhibition [6] [%]
[O-][N+](=Nc1ccc(Sc2ccccc2)cc1)c1ccc(Sc2ccccc2)cc1,-4.65,2.3,19%,-17,21.9,28.1
CCOC(=O)CN=NNc1ccc([N+](=O)[O-])cc1,10.3,8.85,-3.5%,-42.2,21.1,7.7
CC(Sc1ccccc1)C(CO)(CO)[N+](=O)[O-] (stereo not given),-15.1,1.8,28.4%,9.4,-14.6,28.4
C/C=C(\C(=C\C)c1ccc(OC(=O)c2ccccc2)c(C2CCCCC2)c1)c1ccc(O)c(C2CCCCC2)c1,49,34.5,44.9%,30.4,2.95,45.8
OC(Cc1ccccn1)c1ccccc1 (stereo not given),33.4,13.1,21.4%,22.6,9.35,32.1
O=C(c1ccccc1)[C@H]1Nc2ccc(Cl)cc2[C@H]2CCC[C@@H]12,-2.4,-30.2,0.1%,10.2,-14.6,-17.1
CNC(=O)OCc1c(COC(=O)NC)c(-c2cccs2)n2c1CCC2,42,39.5,23.1%,30.8,27.1,40.7
N#C/C(=C/c1ccc[nH]1)C(=O)O,-11.6,-10.2,-6.9%,-1,-5.05,-25.9
Cc1cccc(C)c1N=Nc1ccc(O)c(CN(C)C)c1,-6.2,-14.7,-12.1%,-3.6,22.6,-8.85
CCCCCC/C=C\CCCCCCCCCC1=CC(=O)C=C(OC)C1=O,-1.35,-10.2,-19%,-83.8,-31.4,-11.7
O=C(C[n+]1ccccc1)N/N=C(/CCC(=O)N(Cc1ccccc1)Cc1ccccc1)CC(=O)c1ccccc1,-21.1,-21.8,-38%,0.85,-26.6,-21.8
O=C1C(N=Nc2ccc(S(=O)(=O)Nc3ccccn3)cc2)C(=O)N(c2ccccc2)C(=S)N1c1ccccc1,8.8,6.1,8.25%,18.3,-1.25,23.6
CCC1=CCN(c2cc(C)ccn2)OC1c1ccc(OC)cc1 (stereo not given),47.9,6.15,48.4%,14.3,61,6.35
COC(=N)CCCl,-1.3,-3.95,10.8%,7.2,-4.55,1.5
O=C1C(=O)C(c2ccccc2)(c2ccccc2)C(=O)N1c1ccccc1,29.6,13.2,0.9%,49.6,16.4,-6.7
COc1cccc(NC(=S)NNC(=S)NNc2ccccc2)c1,59.4,60.2,70.3% (active),43,65.2,63.6
O=C(Cn1c(=O)oc2ccc(C(=O)c3ccc(F)cc3)cc21)c1ccccc1,-21.4,-24.5,-6.25%,-27.9,-0.2,-26.9
CC(=O)c1cccc(NCn2nnc3ccccc32)c1,-47.5,-8.65,-62.3%,-4.25,-45.4,-34.5
OCCN(Cc1ccccc1)Cc1ncccc1O,9.35,-27.1,-11.4%,8.85,-3.9,5.7
CC1(C)OC(=O)N=C1c1cccc(Cl)c1,-12.3,-17.8,-15.9%,-5.9,4.25,-3.7

Structure (SMILES),growth inhibition [1] [%],growth inhibition [2] [%],growth inhibition [3],growth inhibition [4] [%],growth inhibition [5] [%],growth inhibition [6] [%]
COC12OCCN(C)C1=CC(=O)C1=NNC(C)C12 (stereo not given),-37,-1.6,-8%,-27,-11.8,-36.5
c1ccc(SCN(CSc2ccccc2)c2ccccc2)cc1,-1.35,26.9,13.8%,66.8,22.1,14.8
O=C(CCCCCCC(=O)ON1C(=O)CCC1=O)ON1C(=O)CCC1=O,-16.9,-3.55,-16.8%,13.8,-24.4,-4.1
CN(C)c1cccc(/C=C(\C#N)c2ccccc2)c1,2.85,13.8,35.5%,28.8,54.1,15.2
COC(=O)/C=C/CCBr,-13,-22.1,-17.6%,-39.1,-5.2,-11.5
CC(C)(C)[Si](C)(C)OCC1CCC(n2cnc3c(N)ncnc32)O1 (stereo not given),19.7,-3.1,-6.2%,-4.7,-1.95,6.7
C#CCN(Cc1ccc2nc(-c3ccccc3)c(Cl)nc2c1)c1ccc(Cl)c(Cl)c1,-15.2,-6.4,-2.25%,-37.5,-16.4,-18.2
CC1OC(OCC2COC(O)(Oc3c(-c4ccc(O)c(O)c4)oc4cc(O)cc(O)c4c3=O)C(O)C2O)C(O)C(O)C1O (stereo not given),20.1,-29.4,-15.8%,0.6,8.05,13.9
CCOC(=O)C(SC(Cl)(S(=O)(=O)c1ccccc1)S(=O)(=O)c1ccccc1)C(=O)OCC,2.1,10.1,-4.75%,-8.75,-13,-14.6
CCOC1(c2ccccc2)c2ccccc2Sc2ccccc21,-12.5,12.7,5.5%,-6.1,14.4,16.3
CCOP(=O)(OCC)/C(=C\n1ccc(=O)[nH]c1=S)C(=O)OC,-54.8,-54,-27.4%,-8.6,-28,-53.5
Cn1c(=O)ccc2c(=O)c3c(ccc4ccccc43)oc21,-10.1,-12.3,-28.1%,-10.1,-7.05,-23.9
SC1(S)CCCN(Cc2ccccc2)C1,8.55,19.2,42.8%,35.6,44,37.8
CC1(C)OB(O)OC1(C)C,-10.4,12.7,-35.2%,14.6,-0.9,-9.7
N#CC1=C(O)/C(=C\c2ccc(Cl)cc2)N=C1N,-28.3,-14.3,-7.8%,-13.9,-6.2,-3.35
COc1ccc2[nH]c3c4c(c5cc(C(C)(C)C)ccc5c3c2c1)C(=O)N(c1ccccc1)C4=O,-12.8,-13.3,3.1%,16.7,-14.2,-8.7
CCOC(=O)C(NC(=O)C(CCCCNP(=O)(OCC)OCC)NC(=O)C(C)NC(C)=O)C(C)C (stereo not given),-10.7,-10.4,-8.4%,-25.6,-1.35,3.75
c1ccc(CCN(CCc2ccccn2)CCc2ccccn2)nc1,-5.85,-13.6,0.35%,0.3,3,18
CC(C)[Si](OC1=C(c2ccccc2)C(NC(=O)/C=C/c2ccc([N+](=O)[O-])cc2)CCC1)(C(C)C)C(C)C (stereo not given),19.2,4.15,-0.2%,-6.7,-5.35,29.9
CCOC(=O)c1ccc(OC(=O)Nc2ccccc2)cc1,-2.2,6,1.15%,-12.4,-2.8,-28.1

# Source: PubChem BioAssay (NCI)
